From PubChem BioAssay
The entries come from a sample that favours hits as a whole.
ST2 inh – inhibitors of human ST2 (IL1RL1) binding to IL-33, primary screen, biochemical, AlphaLISA; 78,000 tested, 2.3% active; AlphaLISA ST2-Fc/biotin-IL-33 interaction, 1 h; Interleukin-1 receptor-like 1 (Homo sapiens), Q01638; AID 1259354, 2018; inhibition, % for hits at 17 µM; in the data active means inhibition above about 30%
Target sequence (Q01638 whole entry, looked up): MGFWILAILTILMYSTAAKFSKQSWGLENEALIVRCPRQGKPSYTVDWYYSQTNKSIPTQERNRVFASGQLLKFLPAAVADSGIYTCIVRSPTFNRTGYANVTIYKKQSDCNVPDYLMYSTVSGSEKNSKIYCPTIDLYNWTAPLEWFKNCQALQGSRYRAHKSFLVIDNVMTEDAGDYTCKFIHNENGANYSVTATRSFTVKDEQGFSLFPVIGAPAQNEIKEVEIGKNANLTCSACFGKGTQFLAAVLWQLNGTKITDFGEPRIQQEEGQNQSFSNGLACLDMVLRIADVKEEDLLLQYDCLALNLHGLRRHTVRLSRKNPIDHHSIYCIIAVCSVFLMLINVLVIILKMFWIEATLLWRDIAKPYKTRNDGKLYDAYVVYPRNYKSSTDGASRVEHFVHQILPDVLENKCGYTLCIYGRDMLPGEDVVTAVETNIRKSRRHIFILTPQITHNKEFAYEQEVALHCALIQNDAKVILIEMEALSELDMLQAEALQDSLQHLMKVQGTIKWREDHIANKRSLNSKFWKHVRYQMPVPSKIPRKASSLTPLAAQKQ
A number is an active result; ! = a repeat was not active.

What do the screens show for `Cc1ccc(-c2nc3sccn3c2Nc2ccccc2C)cc1`?
ST2 inh: inactive

What do the screens show for `COc1ccc(Nc2c(-c3ccco3)nc3ccc(Br)cn23)cc1`?
ST2 inh: inactive

Results for Cc1ccc(-n2c(SCC(=O)Nc3cc(C)ccc3C)nc3c(c2=O)SCC3)cc1 ?
ST2 inh: inactive

How did COc1ccccc1CNC(=O)Cc1c(C(=O)O)[nH]c2ccc(Cl)cc12 do in these assays?
ST2 inh: inactive

How did CCSc1nnc2c(n1)OC(c1cccnc1)Nc1ccc(Br)cc1-2 (stereo not given) do in these assays?
ST2 inh: inactive

Results for CCc1ccc(S(=O)(=O)NCc2nc3cccnc3n2Cc2ccc(C)cc2)cc1 ?
ST2 inh: inactive

What do the screens show for `N#Cc1c([N+](=O)[O-])cc([N+](=O)[O-])cc1S(=O)(=O)Cc1ccccc1`?
ST2 inh: inactive

What do the screens show for `CC1OC(OCC2OC(Oc3c(-c4ccc(O)cc4)oc4cc(O)cc(O)c4c3=O)C(OC3OC(C)C(O)C(O)C3O)C(O)C2O)C(O)C(O)C1O` (stereo not given)?
ST2 inh: inactive

Results for CN(C)CC1(O)CCCN(C(=O)Cc2ccc3c(c2)OCO3)CC1 (stereo not given) ?
ST2 inh: inactive

Results for COCCNC(=O)c1cc2cc3ccc(OC)cc3nc2o1 ?
ST2 inh: inactive

Results for Cc1cc(N2CCCC2)nc(N2CCN(S(=O)(=O)c3ccc4c(c3)Cc3ccccc3-4)CC2)n1 ?
ST2 inh: inactive

How did O=[N+]([O-])c1ccc(NC(c2ccccn2)c2ccc3cccnc3c2O)cc1 (stereo not given) do in these assays?
ST2 inh: 31.0%

Results for CCCCn1cnc2c(cnn2-c2ccc(F)cc2)c1=O ?
ST2 inh: inactive

Results for O=C(Nc1cccc(F)c1)c1oc2ccccc2c1NC(=O)c1cc2ccccc2oc1=O ?
ST2 inh: inactive

Results for COCc1cc(C)nc(N2CCCCC2)c1C#N ?
ST2 inh: inactive

How did O=C(c1cccn2c(=O)c3c4c(sc3nc12)CCCC4)N1CCC(Cc2ccccc2)CC1 do in these assays?
ST2 inh: inactive

What do the screens show for `Cc1oc2c(c1C(=O)NC1CCC(n3cnnc3)CC1)C(=O)CCC2` (stereo not given)?
ST2 inh: inactive

How did CCCCN(C)CCCNC(=O)c1cc(-c2ccncc2)nc2ccccc12 do in these assays?
ST2 inh: inactive

How did CCOc1ccc(S(=O)(=O)Nc2nc3c(C)cccc3s2)c2cccnc12 do in these assays?
ST2 inh: inactive

How did CC(c1nnc(SCC(=O)O)n1-c1ccccc1)n1ccnc1 (stereo not given) do in these assays?
ST2 inh: 31%

What do the screens show for `CCC1=NN(C(=O)c2cccnc2)C(O)(c2ccc(Br)cc2)C1` (stereo not given)?
ST2 inh: inactive

What do the screens show for `CCCCOC(=O)C1=C(C)Nc2ncnn2C1c1ccccc1OCC` (stereo not given)?
ST2 inh: inactive

How did Cc1cc(C)n(-c2ccc(NC(=O)C3CCN(C(=O)Cc4ccsc4)CC3)cc2)n1 do in these assays?
ST2 inh: inactive

What do the screens show for `O=C1CSC(c2ccccc2Cl)N1c1ccccc1` (stereo not given)?
ST2 inh: inactive

Results for Cc1cccc(NC(=O)CSc2cc(=O)n(C)c3ccccc23)n1 ?
ST2 inh: inactive

How did COc1ccccc1C1C(C#N)=C(N)SC(N)=C1C#N do in these assays?
ST2 inh: inactive

How did CCOC(=O)C(C)Sc1nc2c(c(=O)n1-c1ccc(Cl)cc1)SCC2 (stereo not given) do in these assays?
ST2 inh: inactive

What do the screens show for `Oc1c(C=NC2CCCCC2)[nH]c2ccc(Br)c(Cl)c12`?
ST2 inh: 45.0%

What do the screens show for `NS(=O)(=O)c1ccc(CCNC(=O)C2=Cc3cc(Br)ccc3OC2)cc1`?
ST2 inh: inactive

What do the screens show for `COc1ccc(CNC(=O)CN(c2ccccc2F)S(C)(=O)=O)cc1`?
ST2 inh: inactive

Results for O=[N+]([O-])c1cc2c(cc1CN1CCN(c3cccc(Cl)c3)CC1)OCO2 ?
ST2 inh: 36%

What do the screens show for `COc1ccc(OC)c(C2Oc3nc(SC)nnc3-c3ccccc3N2C(C)=O)c1` (stereo not given)?
ST2 inh: inactive

Results for O=C1N=c2ccc(Br)cc2=C1c1sc(=O)[nH]c1O ?
ST2 inh: inactive

What do the screens show for `COc1ccc(OC)c(/C=C2\C(=O)Nc3ccc(Br)cc32)c1`?
ST2 inh: 35%

Results for C=CCSc1nnc2c(n1)OC(c1ccncc1)N(C(C)=O)c1ccccc1-2 (stereo not given) ?
ST2 inh: inactive

How did OC1(c2cccc(C(F)(F)F)c2)CCN(CC2CCOC2)CC1 (stereo not given) do in these assays?
ST2 inh: inactive

Results for Cc1nccn1CCC1CCN(c2nccc(CCC(F)(F)F)n2)CC1 ?
ST2 inh: inactive

Results for O=C1NN(c2cc(Cl)cc(Cl)c2)C(=O)/C1=C\c1cccn1-c1ccc([N+](=O)[O-])cc1 ?
ST2 inh: inactive

How did O=C(c1ccc2c(=O)n(CCc3ccccc3)c(=O)[nH]c2c1)N1CCN(c2ccccn2)CC1 do in these assays?
ST2 inh: inactive

How did Cn1c(=O)cc(SCC(=O)Nc2ccccn2)c2ccc(Cl)cc21 do in these assays?
ST2 inh: inactive

How did O=C(/C=C(/c1ccccc1)N1CCOCC1)c1ccc([N+](=O)[O-])cc1 do in these assays?
ST2 inh: 39.0%

How did CCN(Cc1ccccc1)Cc1ccc(NC(C)=O)cc1 do in these assays?
ST2 inh: inactive

Results for Cc1ccc(C2=N/C(=C\c3ccc(N(C)C)cc3)C(=O)O2)cc1[N+](=O)[O-] ?
ST2 inh: 30%

How did CCS(=O)(=O)N1CCN(c2nc(C)cc(N(C)C)n2)CC1 do in these assays?
ST2 inh: inactive

Results for CCOc1ccc(C(=O)CC2(O)C(=O)Nc3ccc(Br)cc32)cc1 (stereo not given) ?
ST2 inh: inactive

Results for O=[N+]([O-])c1cccc(N=Cc2ccc(Br)c([N+](=O)[O-])c2)c1 ?
ST2 inh: inactive

What do the screens show for `C=CCN1C(=O)S/C(=C/c2ccc(N3CCCC3)o2)C1=O`?
ST2 inh: 44.0%

How did COC(=O)C1=C(N)OC2=C(C(=O)CC(C)(C)C2)C1c1cccc(Br)c1 (stereo not given) do in these assays?
ST2 inh: inactive

Results for O=C1[C@@H]2C3c4ccccc4C(Br)(c4ccccc43)[C@@H]2C(=O)N1c1ccc([N+](=O)[O-])cc1 ?
ST2 inh: 34%

How did O=[N+]([O-])CC(SCCO)c1ccc(O)cc1 (stereo not given) do in these assays?
ST2 inh: inactive

Results for CCOC(=O)C1(CC2CCCCO2)CCN(C(=O)CSc2ccccc2)CC1 (stereo not given) ?
ST2 inh: inactive

How did CC(=O)NC(=O)c1cc2cc(Br)ccc2oc1=Nc1cccc(C#N)c1 do in these assays?
ST2 inh: 33.0%

How did Cc1ccc(NC(C)(C)C(=O)N2CCC(CN)C2)cc1 (stereo not given) do in these assays?
ST2 inh: inactive

What do the screens show for `CN(C)c1ccc(/C=C2/SC(=Nc3ccccc3Cl)NC2=O)cc1`?
ST2 inh: 39%

Results for CCc1nc2nc(C)[nH]n2c(=O)c1NC(=O)Nc1ccc(F)cc1F ?
ST2 inh: inactive

What do the screens show for `Cc1cc(NC(=O)CN(C)C)c2ccccc2n1`?
ST2 inh: inactive

What do the screens show for `CCOc1ccc(CN2CCN(Cc3ccc4c(c3)OCO4)CC2)cc1`?
ST2 inh: inactive

What do the screens show for `Nc1ccccc1-c1nnc(SCc2ccc(Cl)cc2)[nH]c1=O`?
ST2 inh: inactive
